Screens (PubChem)
MARV entry inh: inhibitors of Marburg virus binding or cell entry; Marburg virus pseudotyped entry inhibition, cell reporter; Potency, µM (doses to about 37.8 µM), actives largely listed as inhibitors; hit rate 1.8% among 300,000; calls by dose curve; tested in HEK293 cells
FMDV inh: foot and mouth disease virus antiviral activity; FMDV antiviral cell-based qHTS; Potency, µM (doses to about 57.9 µM), actives largely listed as inhibitors; hit rate 1.2% among 410,000; AID 1159524; calls by dose curve; tested in HEK293T cells; also: read-out not given here; nearly all actives have a fitted effect of over 45% in size
HCV inh: blocks hepatitis C virus | Huh7.5.1 HCVcc-Cre infection, luciferase reporter, 44 h | Potency, µM (doses to about 41.8 µM), actives largely listed as inhibitors | hit rate 3.4% among 340,000 | AID 651820; active = well fitted inhibition curve with a large enough effect; inconclusive = small, poorly fitted or top-dose-only effect, or another doubt; inactive = no such curve, though single readings can be large or run the other way
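Whole-lifecycle infectious HCVcc-Cre system; cells 1,000/well, compound then virus (~0.5 moi) added 4 h after plating, 44 h culture. Luciferase read 15 sec following 15 min substrate incubation, room temp.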
LASV entry inh: Lassa virus entry inhibition | Potency, µM (series often up to 37.9 µM), actives largely listed as inhibitors | hit rate 1.2% among 300,000 | Lassa virus pseudotype entry inhibition, cell reporter; calls by dose curve; tested in HEK293 cells; also: nearly all actives have a fitted effect of over 50% in size
Cycloheximide cs: affects cycloheximide protein synthesis inhibition readout, counter-screen; cell reporter, cycloheximide protein synthesis inhibition counterscreen; max response, %; hit rate 12% among 300,000; AID 2314; in the data active = max response mostly above about 13%, no sharp cut-off; inactive = mostly below about 14%; also: read at 38.3 µM for the half of the compounds with a filed dose
Shiga inhibitor: blocks Shiga toxin action in Vero cells; hit rate 9.2% among 290,000; AID 2315; Vero cells, Shiga toxin protein synthesis inhibition reporter; inhibition, % at 38.7 µM; in the data active = inhibition mostly above about 28%, no sharp cut-off; inactive = mostly below about 43%
Hits are given with their value; n = inactive; u = inconclusive; x = not tested or not shown; [ ] = remark or other dose. In the library only some 13% were active in any assay of this set; here they are far more common.

SMILES | MARV entry inh | FMDV inh | HCV inh | LASV entry inh | Cycloheximide cs | Shiga inhibitor
COc1ccc(S(N)(=O)=O)cc1C(=O)OCC(=O)Nc1sccc1C#N | n | n | n | n | x | x
Cc1ccc(NC(=O)Cn2c(O)c(N=NC(N)=O)c3ccccc32)cc1 | u | n | n | u | n | n
CCC(C(=O)OCC(=O)C1(O)CCC2C3CCC4=CC(=O)CCC4(C)C3C(O)CC21C)C(C)C (stereo not drawn) | u | 20µM | u | u | x | x
O=[N+]([O-])c1c(NCCCO)cc(N2CCN(Cc3ccc4c(c3)OCO4)CC2)c2nonc12 | u | 18µM | u | u | n | n
CCOC(=O)c1ccc(N2Cc3ccccc3C2=NC(=O)c2ccncc2)cc1 | x | n | n | x | 28 | 58
CCc1noc(C)c1C(=O)NC1CCCc2c1cnn2-c1cc(C)cc(C)c1 (stereo not drawn) | x | n | n | x | 34 | n
CC(C)c1nc(CN2CCCCC2)cc(=O)[nH]1 | n | n | n | n | n | n
CSc1ncnc2c1ncn2CCCN[C@H](C)c1cccc2ccccc12 | x | n | x | x | x | x
O=C(NCCC(=O)N1CCOCCOCCOCCOCC1)OCc1ccccc1 | x | n | n | x | n | n
COc1ccc(/C=C/C(=O)c2ccccc2O)cc1 | u | n | n | n | 65 | 106
Cc1[nH]c2ccccc2c1/C=N/NC(=O)c1cccc(F)c1 | x | n | n | x | 26 | 62
COCC(=O)NCCc1nc(-c2ccccc2)cs1 | u | n | n | u | n | n
CC(C)C(=O)NC(=S)Nc1ccccc1C(F)(F)F | n | n | n | n | n | n
O=C(NCCO)C(=O)NCC(c1cccs1)S(=O)(=O)c1ccc(F)cc1 (stereo not drawn) | x | n | x | x | x | x
COc1ccc(Cl)cc1C(=O)Nc1ccc2c(c1)OCCO2 | x | n | u | x | 30 | 36
CC1c2ccccc2-c2ccccc2N1C (stereo not drawn) | n | n | 13µM | n | x | x
CCNc1c(NC(=O)C2CCC(C)CC2)c(=O)oc2ccccc12 (stereo not drawn) | n | n | n | n | n | n
COCc1cccc(-c2csc(C(N)c3ccc(F)c(F)c3)n2)c1 (stereo not drawn) | x | n | x | x | x | x
N#CC1=C2Nc3ccccc3N2C(=O)NC1(c1ccccc1)C(F)(F)F (stereo not drawn) | n | n | n | n | n | n
CCN(CC#CCC(O)(c1ccccc1)c1ccccc1)C(C)C | u | n | n | u | n | n
Nn1nnc2ccccc21 | n | n | n | n | 13.9 | n
Cc1ccc(N2CC(NS(=O)(=O)c3cccs3)CC2=O)cc1C (stereo not drawn) | n | n | n | n | x | x
NC(=O)C1=C[C@@H](c2ccc(Br)cc2)C[C@@H](OCc2ccc(CO)cc2)O1 | x | n | n | x | n | n
Cc1nc2cc(NC(=O)Nc3cccc([N+](=O)[O-])c3)ccc2n1C | u | n | u | u | 45.7 | x
CC(C)Sc1ncc(Cl)c(C(=O)Nc2nnc(C(C)C)s2)n1 | n | n | x | n | x | x
SMILES | MARV entry inh | FMDV inh | HCV inh | LASV entry inh | Cycloheximide cs | Shiga inhibitor
CCc1c(C)sc(NC(=O)c2cccs2)c1C#N | n | n | u | n | 53 | 77
O=C(NNC1=NCCCCC1)Nc1ccc(Cl)cc1 | n | n | n | n | 23 | n
COc1ccc(N2CCN(CC(=O)Nc3ccccc3SC)CC2)cc1 | u | n | u | u | n | n
Cc1cccc(N2CCN(C(=S)Nc3ccc4nc(N5CCN(C)CC5)cc(C)c4c3)CC2C)c1 (stereo not drawn) | x | n | u | x | n | n
COc1ccc(-c2nc3c(c(SCC(=O)Nc4ccccc4F)n2)Cc2cc(C)ccc2O3)cc1 | n | n | x | n | x | x
O=C(COCc1cc(-c2ccc3c(c2)OCO3)on1)Nc1cc(C(F)(F)F)ccc1Cl | x | n | x | n | x | x
COC(=O)CC1NCCc2cc(OC)c(OC)cc21 (stereo not drawn) | x | n | n | x | n | n
CCN(CC)c1ccc(/C=N/NC(=O)c2c[nH]c3ccccc23)cc1 | n | n | u | 11µM | 35 | 40
COC(=O)c1ccc(N2CCN(c3ccccc3)CC2)nc1 | x | n | n | x | 25 | 45
O=C(O)c1ccc(NC(=S)NC(=O)c2cccc(COc3ccccc3)c2)cc1 | x | n | n | x | n | n
Cc1ccc(SCC2CNc3nc4ccccc4c(=O)n32)c(C)c1 (stereo not drawn) | n | n | n | n | n | n
COc1ccc(S(=O)(=O)N2CCCCCC2)cc1NS(=O)(=O)c1cc(C(=O)O)cc(C)c1C | n | n | n | n | x | x
CCN(CC)c1ccc(/C=N/NC(=O)c2ccc3nc[nH]c3c2)cc1 | n | n | n | n | n | n
Cc1ccc(CNC(=O)CCC(=O)c2cccs2)cc1 | n | n | n | n | n | n
Cc1cc(C)cc(NC(=O)Nc2cccc(S(N)(=O)=O)c2)c1 | n | n | n | n | n | n
NC(=O)CN1CCOCCN(CC(N)=O)CCOCC1 | n | n | n | n | n | n
Cn1cccc1/C=N/NC(=O)c1cc2ccccc2cc1O | n | n | u | n | 21 | 67
CCCOc1ccc(F)cc1-c1cc(C(=O)Nc2ccc(C)c(NS(C)(=O)=O)c2)[nH]n1 | x | 35µM | x | x | x | x
Cc1ccc([N+](=O)[O-])c(C(=O)N/N=C/c2cccs2)c1 | x | n | n | x | 22 | n
CCCc1noc2c1/C(=N\O)CC(CC(C)SCC)C2 (stereo not drawn) | n | n | u | n | 32.9 | 19.2
COc1ccccc1/C=C(\C)C(=O)c1c(C)cc(C)[nH]c1=O | x | n | n | x | n | n
c1ccc2nc(N3CCOCC3)cnc2c1 | n | n | n | n | 17.1 | n
CN(C)c1ccc(/C=N/NC(=O)c2ccccc2Cl)cc1 | u | n | u | u | 34.9 | n
O=C(NC1CCc2ccccc21)c1cc(COc2c(F)cccc2F)on1 (stereo not drawn) | x | n | n | x | 21.0 | n
O=C(C=Cc1ccccc1)c1ccccc1O | u | x | x | n | x | x
COc1ccc(-c2nc(Cn3c(SCc4ccc(C)cc4)nc4ccncc43)c(C)o2)cc1OC | x | n | u | x | 48 | 101
O=C(CSc1nnc(-c2ccc(Cl)cc2)n1Cc1ccco1)Nc1ccc2c(c1)OCCO2 | u | u | n | n | n | n
CCCCOc1ccc(CCC(=O)N/N=C/c2ccco2)cc1 | n | n | n | u | 12 | n
CC(C)=CC(=O)OCC(=O)NC1CCCc2ccccc21 (stereo not drawn) | n | n | n | n | n | n
